# KB-V1 MDR tox: kills drug-selected multidrug resistant KB-V1 cells. Potency, µM (top dose mostly 46.1 µM), usual class: cytotoxic. KB-V1 MDR cells viability, CellTiter-Glo, 72 h. actives 3.4% (n = 400,000); also: nearly all actives have a fitted effect of over 60% in size
#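 qHTS viability screen in drug-selected KB-V1 MDR cells: 72 h compound treatment at 37 degrees C, ATP luminescence end point.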
# SW480 rereplic: induces DNA re-replication in SW480 colon adenocarcinoma cells; SW480 DNA re-replication, Hoechst DNA content imaging, 48 h; Potency, µM (series often up to 46.1 µM), usual class: activators; actives 1.8% (n = 340,000); AID 624297; also: nearly all actives have a fitted effect of over 55% in size
#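 Per well, 250 cells were exposed to pinned compound for 48 hr. Nuclear DNA was visualised with Hoechst (40 min, 37 C) and total object intensity recorded by fluorescence scanning.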
# MCF10A rereplic: inducers of DNA re-replication in MCF 10A breast cells | MCF 10A DNA re-replication, Hoechst nuclear intensity, 48 h | Potency, µM (series often up to 46.1 µM), hits mostly activators | actives 2.9% (n = 350,000) | AID 624296; also: nearly all actives have a fitted effect of over 50% in size
# HT1080NT lethal: kills 2HG-producing HT-1080-NT fibrosarcoma cells; HT-1080-NT fibrosarcoma viability, CellTiter-Glo ATP luminescence, 48 h; Potency, µM (doses to about 46.1 µM), hits mostly cytotoxic; actives 1.6% (n = 360,000); AID 686970;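 also: NT is the 2HG producing partner of a matched IDH1 knockdown line; nearly all actives have a fitted effect of over 55% in size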
#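 A 48-hour cytotoxicity screen used HT-1080-NT cells plated 2 hours before compound delivery. ATP-based CellTiter-Glo luminescence measured viability, normalized to DMSO and no-cell controls.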
# HT1080 IDH1KD tx: HT-1080 IDH1 knockdown cell toxicity (counter line); HT-1080 IDH1 knockdown viability, ATP luminescence, 48 h; Potency, µM (top dose mostly 46.1 µM), usual class: cytotoxic; actives 2% (n = 360,000)
#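 Knockdown cells (IDH1KD HT-1080) received compounds 2 h after plating at 750 cells/well and were kept 48 h at 37 °C in 5% FBS RPMI. A CellTiter-Glo luminescence read gave % activity for curve fitting.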
# KB-3-1 tox: KB-3-1 parental cell cytotoxicity. KB-3-1 viability, CellTiter-Glo ATP luminescence, 72 h. Potency, µM (titrated, usually from 46.1 µM), actives largely listed as cytotoxic. actives 1.4% (n = 400,000). AID 1347075; also: nearly all actives have a fitted effect of over 60% in size
#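 KB-3-1 cells, DMEM (no phenol red) + 10% FBS; compound by pin transfer, 72 h, 37 °C. Readout: CellTiter-Glo luminescence after 10 min. Data normalized, curve-fitted.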
# A number is an active result; – = inactive; ? = inconclusive; · = no result shown; [ ] = remark or other dose. A selection: hits, their analogues and other compounds. The true share with any hit is near 7.9%. Calls follow the shape of the dose curve; as a rule, active = well fitted curve in the direction sought with a large enough effect; inconclusive = small, poorly fitted or top-dose-only effect, or another doubt; inactive = no such curve, though single readings can be large; an effect the other way counts as inactive or inconclusive.
SMILES,KB-V1 MDR tox,SW480 rereplic,MCF10A rereplic,HT1080NT lethal,HT1080 IDH1KD tx,KB-3-1 tox
O=C(/C=C\c1ccco1)Nc1nc(-c2ccccc2)cs1,?,–,?,–,–,–
O=C(CCC1N=C2c3ccccc3N=C(SCc3ccc(F)cc3)N2C1=O)N1CCN(c2ccccc2)CC1 (stereo unspecified),–,·,·,·,·,–
Clc1ccc(CSc2nnc(-c3ccccn3)n2Cc2cccs2)cc1Cl,?,·,·,?,?,–
CC1(C)CC(Cc2cccc(C(F)(F)F)c2)N(C(=O)OC(C)(C)C)C1 (stereo unspecified),–,·,·,–,–,?
CNCC/C=C1/c2ccccc2CSc2ccccc21,–,–,–,16.4µM,?,–
CCc1ccccc1NC(=O)c1sc2nc(C)cc(C)c2c1N,?,?,?,–,–,–
CN(C)S(=O)(=O)c1ccc(Nc2nc(C3CC3)nc3c2nnn3Cc2ccccc2Cl)cc1,?,–,–,?,5.8µM,2.9µM
O=C(Oc1cccc2cccnc12)c1cccc([N+](=O)[O-])c1,?,?,?,?,?,–
CNc1ccc2ncc(-c3ccc(OC)c(OC)c3)n2n1,–,·,·,18µM,?,–
COc1ccc(-c2nc(C)c(CCNC(=O)C(=O)Nc3ccccc3C#N)s2)cc1OC,–,·,·,·,·,–
O=C(CN(c1ccc(Cl)c(C(F)(F)F)c1)S(=O)(=O)c1ccccc1)N1CCc2ccccc2C1,–,·,·,·,·,–
Cc1cc(C)cc(NC(=O)c2cccc(N3CCCS3(=O)=O)c2)c1,–,·,·,·,·,–
c1ccc2c(N=NN3CCCCC3)ccnc2c1,–,·,·,·,·,?
O=[N+]([O-])c1cccc(-c2c(-c3ccccc3)ncc3ccc(F)cc23)c1,–,–,–,–,–,–
O=C1C(Cl)=C(NCCN2CCOCC2)C(=O)c2ccccc21,?,?,–,?,18µM,?
CCc1ccc(NC(=O)c2cc3ccccn3n2)cc1,?,·,·,·,·,15µM
CC(C)OC(=O)CSc1nnc(-c2ccccn2)n1-c1ccccc1,–,–,–,–,–,–
CCNC(=O)C1CCCN(Cc2ccc(C)c3ccccc23)CC1 (stereo unspecified),–,·,·,–,–,–
CC(C)(O)C#Cc1ccc(N2C(c3ccsc3)=Cc3ccc(F)cc3C2c2c[nH]c3ccc(C#N)cc23)cc1 (stereo unspecified),?,·,·,?,23.1µM,?
CCCCNC(=O)C1(C)CCN1C(=O)c1cc(OC)ccc1Br (stereo unspecified),–,·,·,–,–,–
COc1ccccc1N1CCN(/N=C/c2cccc(Cl)c2)CC1,–,–,?,–,–,–
CN(C(=O)CSc1nc2ccc(NC(=O)c3ccccc3F)cc2s1)c1ccccc1,–,·,·,·,·,?
CC(=O)/C(=C(/O)c1ccccc1)c1nc2ccccc2[nH]1,–,–,–,–,–,–
O=c1/c(=C\c2cccc(O)c2)sc2nc(-c3ccccc3)c(-c3ccccc3)n12,–,–,4.6µM,?,–,–
CS(=O)(=O)N1CCc2cc(C(=O)Nc3ccc(Cl)c(C(F)(F)F)c3)ccc21,–,·,·,·,·,–
SMILES,KB-V1 MDR tox,SW480 rereplic,MCF10A rereplic,HT1080NT lethal,HT1080 IDH1KD tx,KB-3-1 tox
COc1ccc(CCNC(=O)C2CCN(Cc3nc(-c4ccc(Cl)cc4)oc3C)CC2)cc1OC,–,–,–,–,–,–
CC(Nc1nc(-c2ccc(F)cc2)cs1)c1nc2cc(Cl)c(N3CCCCC3)cc2n1CCCO (stereo unspecified),?,?,21µM,–,?,?
CCOCCCNC(=O)c1c(N)n(-c2ccc(S(N)(=O)=O)cc2)c2nc3ccccc3nc12,–,?,?,–,–,–
CCC1CCCCN1c1nc(-c2cccc(OC)c2O)nc2ccccc12 (stereo unspecified),–,?,?,–,–,–
CC(=O)N/C(=C/c1ccccc1)c1sc2ccccc2[n+]1CCCCI,–,·,·,·,·,–
Cc1nc(Nc2ccc(Cl)cc2Cl)sc1C(=O)Nc1ccccc1,?,–,–,–,–,–
CN(C)c1ccc(/C=C/c2ccnc3ccc4ccccc4c23)cc1,–,·,·,·,·,1.64µM
CCOc1ccc(C(C(=O)NC2CCCC2)N(Cc2ccccc2)C(=O)c2nsc(Cl)c2Cl)cc1 (stereo unspecified),?,?,–,?,–,20.6µM
Cc1cc(C(=O)NCCc2ccc(Cl)cc2)no1,–,–,6.5µM,–,–,–
CCCCCCCCN1C(=O)C(O)=C(C(C)=O)C1c1ccccn1 (stereo unspecified),16µM,–,–,–,–,–
CC1CCN(c2ccc(NC(=O)c3cccnc3)cc2)CC1,18.4µM,–,–,–,–,–
CCn1cc([N+](=O)[O-])c(C(=O)Nc2nc(-c3ccc(C)c(C)c3)c(C)s2)n1,–,?,8.2µM,?,10µM,–
Clc1cccc(OCCN2CCNCC2)c1,–,18µM,–,–,–,–
COc1ccc(C(C)(C)C)cc1NC(=O)Nc1ccc2c(c1)OCO2,23.1µM,?,?,–,?,–
CC1CCCN(S(=O)(=O)c2ccc(S(=O)(=O)NC(C)c3cccs3)cc2)C1 (stereo unspecified),16µM,–,–,–,–,–
COc1ccc2c(c1)c1c(c(=O)n(-c3ccc(C)cc3)c(=O)n1CC(=O)NCc1ccc(C)cc1)n2C,–,·,·,·,·,–
CC(=O)C1(O)C(C)CC2C3CCC4CC(O)CCC4(C)C3=CCC21C (stereo unspecified),–,?,18µM,–,–,–
Cc1ccc(OCCn2cc(C(=O)c3ccco3)c3ccccc32)cc1C,–,·,·,·,·,–
COc1ccccc1C1C(C#N)=C(N)Oc2c1oc(CO)cc2=O (stereo unspecified),–,–[1.84 µM],–,–,–,–
Cc1[nH][nH]c(=O)c1C(c1ccc(-c2ccc(C(=O)O)cc2)o1)c1c(C)[nH][nH]c1=O,–,–,–,–,–,–
CC(CN(C)C)CN1c2ccccc2Sc2ccccc21 (stereo unspecified),18.4µM,–,–,16.4µM,?,–
CC(C)NC(=O)COc1ccc(Cl)cc1Cl,?,16µM,?,–,–,–
CCOC(=O)C(CC)(CC)C(=O)/C=C/c1cccc(Br)c1,?,?,18µM,?,?,?
COc1cc(C(=O)OCc2ccc(C)cc2)cc(NC(=O)c2cccs2)c1OC,?,?,23µM,–,–,–
c1coc(CNc2c3c(nc4ccccc24)CCC3)c1,?,?,18µM,–,–,?
c1ccc(C2=NNC(=NCc3ccc4c(c3)OCO4)SC2)cc1,23µM,–,–,–,–,–
Cc1cccc(CSCC(=O)N2CCN(S(=O)(=O)c3ccccc3C#N)CC2)c1,?,·,·,–,–,–
CCOc1ccccc1OCCCC(=O)N1CCN(S(=O)(=O)c2cccc(F)c2)CC1,6.51µM,–,–,?,–,–
